# Results from the supplement of paper PMC13380429.
# Values without a mark were called inactive.
# System: Vero E6 infected with SARS-CoV-2
# Experiment: inhibition of SARS-CoV-2 cytopathic effect; higher = more antiviral protection, active = above 15
# Details: 48 h
SMILES,inhibition of SARS-CoV-2 cytopathic effect (1 nM) [%],inhibition of SARS-CoV-2 cytopathic effect (8.33 nM) [%],inhibition of SARS-CoV-2 cytopathic effect (100 nM) [%],inhibition of SARS-CoV-2 cytopathic effect (833.33 nM),inhibition of SARS-CoV-2 cytopathic effect (10000 nM)
CC(C)C[C@@H](NC(=O)[C@H](C)NC(=O)CNC(=O)[C@@H](NC=O)C(C)C)C(=O)N[C@@H](C)C(=O)N[C@@H](C(=O)N[C@H](C(=O)N[C@@H](C(=O)N[C@@H](Cc1c[nH]c2ccccc12)C(=O)N[C@H](CC(C)C)C(=O)N[C@@H](Cc1c[nH]c2ccccc12)C(=O)N[C@H](CC(C)C)C(=O)N[C@@H](Cc1c[nH]c2ccccc12)C(=O)N[C@H](CC(C)C)C(=O)N[C@@H](Cc1c[nH]c2ccccc12)C(=O)NCCO)C(C)C)C(C)C)C(C)C [gramicidin],0.05,0.15,0.36,-1.18%,2.22%
COc1ccc2c(c1)CN(C)CC2c1ccc(Cl)c(Cl)c1 (stereo not given) [diclofensine],3.38,2.5,-1.16,3.57%,1.83%
CC(=O)Oc1ccccc1C(=O)Oc1cccc(CO[N+](=O)[O-])c1,-1.24,-0.2,-0.7,0.32%,3.31%
COc1cc2c(Nc3ccc(NC(=O)c4ccccc4)cc3)ncnc2cc1OCCCN1CCOCC1,-0.39,0.92,-0.95,0.98%,0.98%
O=C(O)Cc1ccc(OCCNC[C@H](O)c2ccccc2)cc1,2.57,3.11,0.37,-0.56%,1.01%
O=C(O)Cc1ccc(CCNS(=O)(=O)c2ccc(Cl)cc2)cc1 [daltroban],-0.21,3.04,-1.18,-0.76%,1.78%
CNC[C@@H]1CC[C@@H](N)[C@@H](O[C@H]2[C@H](O)[C@@H](O[C@H]3OC[C@](C)(O)[C@H](NC)[C@H]3O)[C@H](N)C[C@@H]2N)O1 [micronomicin],0.04,1.42,0.72,3.66%,-0.03%
CC(=O)Nc1ncc([N+](=O)[O-])s1 [nithiamide],-2.44,-2.01,-13.5,-2.95%,-1.53%
Oc1cccc(Nc2ccc(Nc3cccc(O)c3)nn2)c1 [beta-amyloid-synthesis-inhibitor],-0.67,1.31,0.24,1.07%,4.99%
O=C(NCCN1CCN(c2ncccn2)CC1)C12CC3CC(CC(C3)C1)C2 [adatanserin],-1.23,0.62,-2.77,2.26%,-1.99%
Cc1cc(Nc2ncnc3ccc(-c4ccc(CNCCS(C)(=O)=O)o4)cc23)ccc1Oc1ccn2ncnc2c1 [HER2-Inhibitor-1],2.32,3.23,-0.2,-2.65%,3.1%
Cc1cc(C)c(N)c(C#Cc2cccc(F)c2)n1,1.69,-1.37,0.6,3.1%,1.98%
CCCCCCCCCC(=O)OC1(c2ccc(Cl)cc2)CCN(CCCC(=O)c2ccc(F)cc2)CC1 [haloperidol-decanoate],0.13,0.37,-2.1,-0.9%,-1.91%
CC(C)(Oc1ccc(Cl)cc1)C(=O)N1CSCC1C(=O)O (stereo not given) [timofibrate],1.85,4.22,2.73,-9.25%,3.42%
CS(=O)(=O)Oc1ccc2c(NC(N)=O)c(C(=O)c3ccc(Cl)cc3Cl)oc2c1 [lirimilast],-4.96,-9.08,-8.83,-12.5%,-5.64%
CCOC(=O)Nc1ccc2c(c1)N(C(=O)CCN1CCOCC1)c1ccccc1S2 [moracizine],0.84,3.43,-0.23,2.61%,5.32%
COc1ccc(CCCO[C@@H](Cn2ccnc2)c2ccc(OC)cc2)cc1,-4.38,-5.95,-10.2,-1.69%,0.39%
CC[C@@]1([C@H]2O[C@H]([C@H]3O[C@@](O)(CO)[C@H](C)C[C@@H]3C)C[C@H]2C)CC[C@H]([C@@]2(C)CC[C@]3(C[C@H](O)[C@@H](C)[C@@H]([C@H](C)[C@H](OC)[C@@H](C)C(=O)O)O3)O2)O1,-2.66,-0.7,2.93,27.6% (active),52.5% (active)
